In all, about 69,000 compounds went through this assay and about 8,600 (12%) showed an effect of 50% or more. Many of the other results were omitted from the sample, so strong results are more common in it than they were.

In this assay the test system is Plasmodium berghei. Briefly: Screen against P. berghei liver stage (PbLuc), transformed with Luciferase, at 10uM. It counts as functional, HepG2. The following applies: tested at 10 uM.
For the compound `COC(=O)N1CCC(c2nnc(Cn3ccnc3)n2C)CC1`, the INHIBITION is on record as 1.48%.

With `CNc1cncc(C2CCN(S(C)(=O)=O)CC2)n1`, the INHIBITION was 12.8%.

Regarding `CCN(CCN(C)C)c1nc(CCN)nc2sc(C)c(C)c12`, the INHIBITION is reported as 71%.

Turning to `CC(C)(C)C(=O)N[C@H]1CC[C@H](Nc2nccc(-c3ccncc3)n2)C1`, the INHIBITION was 18.7%.

For the compound `CC(C)Cc1noc(CN2CCCC2c2noc(C3CC3)n2)n1` (centres undefined), the INHIBITION is -31.5%.

In the case of `O=C1CCOC[C@]2(CN(Cc3ccccc3)C[C@H]2c2ccccc2F)N1`, the INHIBITION is on record as 23.9%.

Take `CN(C)c1cc(CNC(=O)Nc2cccnc2N2CCCC2)ccn1`: the INHIBITION stood at -60.4%.

As to `O=C(C1CC1)N1CCOC2(CCNCC2)C1`, the INHIBITION is reported as 36.7%.

For `Cc1cccc(C2(CNC(C)c3nnc(C)o3)CCCC2)c1` (centres undefined), the INHIBITION amounted to -10.2%.

`COc1ccc(CN(C)CC(O)COCc2ccccc2Cl)c(OC)c1` (centres undefined): the INHIBITION is on record as 48.2%.

Consider `COCCN1CCO[C@@H]2CN(C(=O)NCc3cccnc3)CC[C@@H]2C1`, for which the INHIBITION was determined as 29.8%.

For the compound `Cc1cc(C(=O)N2CCS(=O)(=O)CC2)c(C)o1`, the INHIBITION worked out at -9.21%.

As for `CC(C)CCN1C2(CCN(C(=O)CN(C)C)C2)c2ccccc2S1(=O)=O` (centres undefined), the INHIBITION came out at 21.4%.

Turning to `CNC(=O)CN1CCO[C@H]2CN(CC3CCOC3)C[C@H]21` (some centres undefined), the INHIBITION stood at 8.85%.

In the case of `Cc1ccc2c(n1)N(CCN(C)C)CCN(C(=O)c1ccc[nH]1)C2`, the INHIBITION is reported as 10.8%.

In the case of `CS(=O)(=O)N1CCN(Cc2ccc(F)cc2Br)CC1`, the INHIBITION is 35.4%.

For `COc1ccc2c(c1)C1(CCN(Cc3cccnc3)CC1)N(C)CC2`, the INHIBITION is -27.4%.

For `CCN(Cc1nc2c(cnn2C)c(=O)[nH]1)c1cc(C)cc(C)c1`, the INHIBITION is 64.7%.

Turning to `NC(=O)C1(c2cnccn2)CCCN1C(=O)Cc1ccsc1` (centres undefined), the INHIBITION is listed as 12.84%.

Turning to `CC(C)c1ccc(CNC(C)c2ccc(S(=O)(=O)N(C)C)cc2)cc1` (centres undefined), the INHIBITION stood at 52.3%.

Consider `CCn1ccc(-c2cc(NCCCOc3cccc(C)c3)nc(C)n2)n1`, for which the INHIBITION amounted to 75.9%.

As for `COCC1CC2(CCN(C(=O)c3cncc(C)c3)CC2)CO1` (centres undefined), the INHIBITION is recorded as -26.1%.

Consider `Cn1cc(-c2cnc(N3CCOCC3)nc2)cc1C(=O)NCCO`, for which the INHIBITION is 35.8%.

Regarding `Cn1cc2c(n1)C(CNCc1ccco1)OCC2` (centres undefined), the INHIBITION is given as 15.4%.

With `CCc1nc(CN2CCCN(CC(O)c3ccccc3)CC2)no1` (centres undefined), the INHIBITION was -11.4%.

In the case of `Cc1cnn(C2CN(C(C)c3nc(-c4ccccc4)no3)C2)c1` (centres undefined), the INHIBITION was determined as 84%.

For `Cc1nc(CN(C)C(=O)C2CCC(=O)N(CCN(C)C)C2)cs1` (centres undefined), the INHIBITION is given as 20.8%.

Turning to `COC(=O)c1ccc2c(-c3ccnc(NCCO)n3)c[nH]c2c1`, the INHIBITION is given as 10%.

For `Cc1cnc(CC2COCCN(C(=O)CN3CCOCC3)C2)cn1` (centres undefined), the INHIBITION is 16.5%.

For `CCc1nc(C2NC3(CCCC3)C(=O)N2CC2CC2)cs1` (centres undefined), the INHIBITION came to 61.6%.

Turning to `CN(Cc1ccccc1C(F)(F)F)C(C(N)=O)c1ccccc1` (centres undefined), the INHIBITION turned out to be 36.3%.

Regarding `Cc1cc(NC(=O)N2CCOCC2)nn1-c1ccccc1Cl`, the INHIBITION is given as 33.4%.

For `c1ccc(Cc2nc(C3CC3)nn2-c2ccc3c(c2)OCCO3)nc1`, the INHIBITION was found to be -52.4%.

In the case of `Cc1nnc2n1CCN(Cc1nc3c(F)cccc3[nH]1)C2`, the INHIBITION is -43.5%.

For the compound `Cn1nc2c(c1NC(=O)c1ccc(C3CCCN3C3CCC3)s1)CCC2` (centres undefined), the INHIBITION is listed as 15.4%.

On to `CCOCC1CN(S(=O)(=O)CC)Cc2cnn(CC3CC3)c21` (centres undefined), for which the INHIBITION is reported as 31.7%.

For `Cn1nc(COc2cccnc2)c2c1CCN(Cc1ccco1)C2`, the INHIBITION is reported as 31.4%.

For the compound `Cc1ccc(-c2nnc(C(C)NCCn3cc(C)cn3)o2)cc1` (centres undefined), the INHIBITION is given as -3.87%.

As for `Cc1cccc(-c2ccc3nc(C4CCN(CC5CC5)CC4)nn3c2)c1`, the INHIBITION is 46.8%.

With `CS(=O)(=O)N1CC[C@H]2OCC[C@@]2(C(=O)NCCc2ccccn2)C1`, the INHIBITION came out at 38.5%.

For `Cc1cc(CN(C)C(=O)NCC(C)N2CCc3ccccc32)no1` (centres undefined), the INHIBITION was 15.6%.

Take `Cc1csc(C2(NC(=O)NCCN3CCOCC3)CCC2)n1`: the INHIBITION is 47.4%.

`CCC(C)NC(=O)Nc1ccc(CN2CCOC2=O)cc1` (centres undefined): the INHIBITION is 29%.

`COc1cccc(CCC(=O)N2CCCC(c3nncn3C)C2)c1` (centres undefined): the INHIBITION was 4.71%.

Take `Cc1ccc(NC2CCN(C(=O)c3ccoc3C)CC2)nn1`: the INHIBITION is listed as 28.95%.

Consider `COc1cc(N2C[C@H]3CCC[C@@H](CN(C)C4CC4)[C@H]3C2)ncn1`, for which the INHIBITION was found to be 20.6%.

For the compound `CN(Cc1ccncc1)C(=O)NCc1cn(-c2ccccc2)nn1`, the INHIBITION was determined as 56.3%.

Regarding `CCOC1CCC2(CCN(C(=O)c3csnn3)CC2)c2ccccc21` (centres undefined), the INHIBITION is 56.4%.

For the compound `Cc1nn(-c2ncnc3[nH]cnc23)c2c1C(C(C)C)CC(=O)N2` (centres undefined), the INHIBITION is -21.2%.

For `CCC(C(=O)N1CCN(C(=O)N2CCOCC2)CC1)n1cccn1` (centres undefined), the INHIBITION is on record as 33%.

As to `Cn1cc(NC(=O)N2CCC2c2ccccc2)ccc1=O` (centres undefined), the INHIBITION is on record as 6.1%.

For the compound `Cn1cc(C(=O)NCCc2csc(-c3ccccc3)n2)ccc1=O`, the INHIBITION is -8.92%.

As for `COc1ccc(OC)c(C2CCN(C3CCOCC3)C2)c1` (centres undefined), the INHIBITION is given as -68.6%.

Regarding `O=c1[nH]c2cn(-c3cccc(F)c3)c(=O)n2n1Cc1ccc(Cl)cc1`, the INHIBITION is on record as 28.7%.

For the origin of these results see ChEMBL document CHEMBL4513216, “Probing the Open Global Health Chemical Diversity Library for Multistage-Active Starting Points for Next-Generation Antimalarials” (ACS Infect Dis, 2020).
